Source: the supplement of paper PMC3545927
Some of the results follow. The true hit rate is not given.

Biological target: furin, P09958
Assay: furin cleavage Z-score vs untreated control; higher = more cleavage, active = 3.5 or more, inactive = 1 or less, 8 variable residues between constant flanks
Method: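 Multiplexed peptide-cDNA fusion cleavage assay. 8-mer variable peptides flanked by constant Cys-Ala (N-term) and Ala-Gly-Asn-Ala-Ser-Ala-Ser-Ala (C-term) and conjugated to a cDNA oligonucleotide were bead-immobilised via the N-terminus. They were treated with purified furin at a 1:10 enzyme:substrate ratio in 50 mM HEPES pH 7.5, 1 mM CaCl2, 100 mM NaCl for 7.5, 15 or 30 min. Released cDNA was counted by next-generation sequencing, and log counts versus no-furin controls were lowess-adjusted and converted to robust Z-scores.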

Sequence of furin, P09958 (P09958 whole entry): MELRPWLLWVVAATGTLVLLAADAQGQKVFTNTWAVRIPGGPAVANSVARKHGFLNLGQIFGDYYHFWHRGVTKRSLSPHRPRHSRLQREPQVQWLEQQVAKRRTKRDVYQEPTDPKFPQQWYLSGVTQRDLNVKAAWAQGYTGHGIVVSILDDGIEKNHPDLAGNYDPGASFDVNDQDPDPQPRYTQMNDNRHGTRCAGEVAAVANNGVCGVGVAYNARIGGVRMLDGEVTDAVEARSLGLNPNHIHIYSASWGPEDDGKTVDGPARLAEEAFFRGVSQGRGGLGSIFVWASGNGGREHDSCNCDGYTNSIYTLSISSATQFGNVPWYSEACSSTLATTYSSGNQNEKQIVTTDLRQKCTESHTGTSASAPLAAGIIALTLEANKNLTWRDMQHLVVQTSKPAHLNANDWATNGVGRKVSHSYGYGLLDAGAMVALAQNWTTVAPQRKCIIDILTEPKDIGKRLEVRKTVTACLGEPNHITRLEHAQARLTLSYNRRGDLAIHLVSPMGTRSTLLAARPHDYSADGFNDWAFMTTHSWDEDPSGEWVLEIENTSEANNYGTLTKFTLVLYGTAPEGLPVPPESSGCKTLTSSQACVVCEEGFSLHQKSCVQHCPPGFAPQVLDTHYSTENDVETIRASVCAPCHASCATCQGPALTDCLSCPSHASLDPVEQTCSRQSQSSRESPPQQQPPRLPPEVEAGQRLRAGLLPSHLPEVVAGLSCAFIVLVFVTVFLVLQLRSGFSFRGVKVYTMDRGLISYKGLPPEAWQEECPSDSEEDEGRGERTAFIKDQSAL

Sequence | furin cleavage Z-score (7.5 min) | furin cleavage Z-score (15 min) | furin cleavage Z-score (30 min)
CAYPKRSAGEAGNASASA [FS-2117] | -0.54 (inactive) | -0.564 (inactive) | 0.202 (inactive)
CAGFLRKRREAGNASASA [FS-426] | 11.1 (active) | 11.2 (active) | 8.58 (active)
CANCLRQRRGAGNASASA [FS-465] | -0.759 (inactive) | -0.337 (inactive) | -0.511 (inactive)
CAKWLRFIRGAGNASASA [FS-1022] | 2.09 | 0.354 (inactive) | 3.09
CATKNRQRRGAGNASASA [FS-1094] | 6.87 (active) | 7.34 (active) | 5.71 (active)
CAWQRRQRRGAGNASASA [FS-896] | 6 (active) | 6.49 (active) | 5.96 (active)
CALNNRQIRGAGNASASA [FS-1136] | 3.62 (active) | 5.07 (active) | 5.04 (active)
CAPPRRQRRGAGNASASA [FS-1050] | 0.924 (inactive) | 0.828 (inactive) | 1.23
CADGNRQVRGAGNASASA [FS-981] | 0.00638 (inactive) | -1.04 (inactive) | 0.17 (inactive)
CAMVVTSTWVAGNASASA [HC2146] | -1.12 (inactive) | -1.84 (inactive) | -2.22 (inactive)
CAIGTVLDQAAGNASASA [HC825] | -1.51 (inactive) | -1.57 (inactive) | -0.129 (inactive)
CARHKRQSGVAGNASASA [FS-2211] | 5.97 (active) | 7.29 (active) | 6.66 (active)
CARQKKGVVPAGNASASA [FS-2749] | 0.952 (inactive) | -0.837 (inactive) | -1.72 (inactive)
CARHKRLSYQAGNASASA [FS-3255] | -1.36 (inactive) | -0.609 (inactive) | 1.23
CARRCRASGVAGNASASA [HC1509] | -1.17 (inactive) | -0.493 (inactive) | -0.69 (inactive)
CARQKRGWMWAGNASASA [FS-2169] | -0.547 (inactive) | 2.65 | 3
CARRKRDWVIAGNASASA [FS-2778] | 3.18 | 5.46 (active) | 8.57 (active)
CARQKRDPAFAGNASASA [FS-2289] | 2.9 | 3.65 (active) | 5.36 (active)
CARSKRRWVIAGNASASA [FS-2812] | -0.553 (inactive) | -0.688 (inactive) | 0.146 (inactive)
CARQKRDWIWAGNASASA [FS-2751] | 3.51 (active) | 5.26 (active) | 8.38 (active)
CACLEVVTSTAGNASASA [HC2280] | -1.07 (inactive) | -0.98 (inactive) | 0.458 (inactive)
CAARLLARGGAGNASASA [HC1625] | -1.06 (inactive) | -1.7 (inactive) | -0.871 (inactive)
CAQTASRQAEAGNASASA [HC1029] | 1.23 | 0.0169 (inactive) | -0.455 (inactive)

Sequence | furin cleavage Z-score (7.5 min) | furin cleavage Z-score (15 min) | furin cleavage Z-score (30 min)
CAGVRTITTGAGNASASA [HC801] | 0.457 (inactive) | -0.157 (inactive) | -1.39 (inactive)
CASTPCSIHLAGNASASA [HC2524] | -0.158 (inactive) | 0.385 (inactive) | 1.12
CATAPCSGSWAGNASASA [HC1843] | -0.496 (inactive) | -0.615 (inactive) | -1.22 (inactive)
CARQKRFVLSAGNASASA [FU6] | 5.85 (active) | 4.21 (active) | 6.95 (active)
CARQKRFVLSAGNASASA [FS-2444] | 4.98 (active) | 5.66 (active) | 7.27 (active)
CARHKRDWVVAGNASASA [FS-2677] | 4.03 (active) | 1.73 | 8.28 (active)
CARHERDAGVAGNASASA [FS-1822] | 0.322 (inactive) | 0.612 (inactive) | -0.236 (inactive)
CARYSRGVLSAGNASASA [FS-2113] | 0.374 (inactive) | 0.104 (inactive) | 0.696 (inactive)
CARQKRDWVIAGNASASA [FS-2586] | 2.07 | 4.34 (active) | 6.74 (active)
CARQKRDTTHAGNASASA [FS-2750] | 12.5 (active) | 13.1 (active) | 9.68 (active)
CARQKRLFCRAGNASASA [FS-2755] | -1.26 (inactive) | 0.165 (inactive) | 0.958 (inactive)
CALSGWFTAGAGNASASA [HC1644] | -0.277 (inactive) | -0.506 (inactive) | -1.36 (inactive)
CAFLVGQLFTAGNASASA [HC303] | -0.568 (inactive) | -0.266 (inactive) | 0.343 (inactive)
CASGDVVVVAAGNASASA [HC875] | -0.568 (inactive) | -1.7 (inactive) | 1.07
CAMEECSYHLAGNASASA [HC1729] | -0.21 (inactive) | -0.538 (inactive) | -0.509 (inactive)
CAAPRSSMSNAGNASASA [TR10] | -0.848 (inactive) | -0.0583 (inactive) | -0.668 (inactive)
CARQKRDANSAGNASASA [FS-2506] | 10.9 (active) | 12 (active) | 11.1 (active)
CARQKKADEPAGNASASA [FS-3033] | -0.414 (inactive) | 0.374 (inactive) | -1.07 (inactive)
CACQDHLEFWAGNASASA [HC936] | -1.02 (inactive) | -2.52 (inactive) | -2.85 (inactive)
CAGVGRVLRSAGNASASA [FS-129] | 7 (active) | 7.17 (active) | 7.2 (active)
CAKDGRRRKSAGNASASA [FS-446] | 0.703 (inactive) | 2.31 | 0.747 (inactive)
CAKPRRILRSAGNASASA [FS-1019] | 6.74 (active) | 4.42 (active) | 5.71 (active)
CAKPRRRRKSAGNASASA [FS-1020] | 5.69 (active) | 7.66 (active) | 7.17 (active)
